From the supplement of paper PMC7801607

How the values were obtained:
[1] = system: CHO; assay: % viability of CHO cells (MTT); higher = less toxic; conditions: 48 h
Method in brief: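 CHO cells were seeded at 10^6 cells/well in 200 µL and left overnight to attach. The medium was then replaced with fresh medium containing compound at 2 or 20 µM for 48 h. Survival was read colorimetrically with the tetrazolium (MTT) assay. Percent viability was expressed relative to untreated cells.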

[2] = system: HepG2-A16-CD81; assay: % inhibition of HepG2 viability (CellTiter-Glo); higher = more toxic; conditions: 5 µM
[3] = system: Plasmodium falciparum NF54 stage IV/V gametocytes; assay: % inhibition of gametocyte viability (PrestoBlue); higher = more inhibition; conditions: 48 h
Method in brief: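 Stage IV/V NF54 gametocytes (2% gametocytaemia, 5% haematocrit, 100 µL/well) were exposed to compound at 1 or 5 µM. Incubation was 48 h at 37 °C, stationary and hypoxic, followed by 10 µL PrestoBlue for 2 h. Fluorescence at 612 nm was read on 70 µL of transferred supernatant. Percent inhibition of gametocyte viability was normalised to DMSO and kill controls from a single run.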

[4] = system: Plasmodium falciparum NF54 asexual blood stage; assay: % inhibition of asexual blood stage proliferation (pLDH); higher = more inhibition; conditions: 72 h
Method in brief: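 Plasmodium falciparum NF54 ring-stage cultures (1% haematocrit, 2% parasitaemia) were exposed to compound at 2 or 20 µM in 96-well plates. Incubation was 72 h at 37 °C under 4% CO2, 3% O2 and 93% N2. Survival was read colorimetrically at 620 nm with the parasite lactate dehydrogenase assay. Percent inhibition of asexual proliferation was normalised to DMSO and kill controls, and the screen was run on two separate occasions.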

[5] = system: Plasmodium falciparum NF54 stage IV/V gametocytes; assay: % inhibition of gametocyte viability (ATP bioluminescence); higher = more inhibition; conditions: 24 h
Method in brief: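 In 96-well plates, compound at 1 or 5 µM was added to 30,000 density-gradient-enriched stage IV/V NF54 gametocytes per well and incubated for 24 h at 37 °C. ATP readout used the Promega BacTiter Glo bioluminescence system. Percent inhibition of gametocyte viability comes from a single run, normalised to control wells.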

[6] = system: Plasmodium falciparum NF54 stage IV/V gametocytes; assay: % inhibition of gametocyte viability (luciferase reporter); higher = more inhibition; conditions: 48 h
Method in brief: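 Compound at 1 or 5 µM was added to stage IV/V NF54-Pfs16-GFP-Luc gametocytes (2% gametocytaemia, 2% haematocrit) and incubated stationary and hypoxic at 37 °C for 48 h. A GloMax-Multi+ reader measured luminescence over 10 s integration on 30 µL lysate plus 30 µL Promega luciferin substrate. Percent inhibition values were normalised to controls within a single run.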

[7] = system: Plasmodium berghei ANKA liver stage in HepG2-A16-CD81; assay: % inhibition of liver stage parasite viability (luciferase); higher = more inhibition; conditions: 5 µM; 48 h
Protocol: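 Single-concentration screen of the MMV Pandemic Response Box. P. falciparum NF54 asexual blood stages: pLDH assay, 72 h at 37 °C, 2 and 20 µM, n=2. Stage IV/V gametocytes (NF54): luciferase reporter (NF54-Pfs16-GFP-Luc, 48 h), ATP bioluminescence (24 h) and PrestoBlue (48 h) at 1 and 5 µM, n=1. P. berghei liver stage (luciferase in HepG2-A16-CD81, 48 h post infection) at 5 µM, n=4. All normalised to DMSO and kill controls as % inhibition.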
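Wherever % inhibition of HepG2 viability (CellTiter-Glo) is given: HepG2-A16-CD81 hepatoma cells plated as in the liver-stage assay but without sporozoites, with DMSO wells as negative and 25 µM puromycin as positive control.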

| SMILES | % viability of CHO cells ([1]; 2 µM) [%] | % viability of CHO cells ([1]; 20 µM) [%] | % inhibition of HepG2 viability [2] [%] | % inhibition of gametocyte viability ([3]; 1 µM) [%] | % inhibition of gametocyte viability ([3]; 5 µM) [%] | % inhibition of asexual blood stage proliferation ([4]; 2 µM) [%] | % inhibition of asexual blood stage proliferation ([4]; 20 µM) [%] | % inhibition of gametocyte viability ([5]; 1 µM) [%] | % inhibition of gametocyte viability ([5]; 5 µM) [%] | % inhibition of gametocyte viability ([6]; 1 µM) [%] | % inhibition of gametocyte viability ([6]; 5 µM) [%] | % inhibition of liver stage parasite viability [7] [%] |
| --- | --- | --- | --- | --- | --- | --- | --- | --- | --- | --- | --- | --- |
| OB1OCc2c1ccc(Cl)c2F | 95.7 | 101 | -0.44 | 8.58 | < 0 | 0.633 | 36.7 | < 0 | < 0 | < 0 | < 0 | 7.88 |
| C[C@H]1[C@@H](c2cccc(C(F)(F)F)c2)OC(=O)N1C(=O)NCc1cncc2ccccc12 | 93.8 | 118 | 12.1 | < 0 | 27.7 | -2.37 | 30.8 | < 0 | < 0 | < 0 | < 0 | 63.9 |
| O[C@@](Cn1cnnn1)(c1ccc(F)cc1F)C(F)(F)c1ccc(-c2ccc(OCC(F)(F)F)cc2)cn1 | 92.3 | 95.9 | 13 | 1.61 | 22.4 | 7.2 | 82.5 | < 0 | 25.9 | < 0 | 3.57 | 40 |
| CC1CN(c2ncnc3c2c(-c2ccccc2)cn3-c2ccc(F)cc2)CC(C)O1 (stereo unspecified) | 82.6 | 122 | 6.07 | 17.3 | 1.77 | 75.6 | 95.5 | < 0 | < 0 | < 0 | < 0 | 37.1 |
| CN(C)CCCOc1ccc(-c2ccc3ncc4c(c3c2)n(C2CCOCC2)c(=O)n4C)cn1 | 99.8 | 75.9 | 4 | 61.8 | 91.9 | 68.1 | 57.1 | 18.7 | 33.7 | 78.1 | 92 | 64.6 |
| NNC(=O)c1ccncc1 | 94.3 | 96.5 | 8.54 | < 0 | 4.24 | 40.1 | 71.2 | < 0 | < 0 | 17.1 | < 0 | 22.9 |
| CC(=O)N1c2ccccc2NC2=C(C(=O)CC(C)(C)C2)C1c1ccc(OCc2ccccc2)cc1 (stereo unspecified) | 119 | 85.5 | -5.09 | 27.1 | 24.2 | -13.1 | 76.9 | 1.11 | 3.14 | 9.92 | < 0 | 27.4 |
| CCc1c(OCC2CCC2)c2cc(F)ccc2[nH]c1=O | 78.6 | 52.7 | -2.38 | 14.3 | 2.83 | 26.9 | 36 | 7.14 | < 0 | < 0 | < 0 | 12.7 |
| Cc1c(OCC(F)(F)F)ccnc1CS(=O)c1nc2ccccc2[nH]1 (stereo unspecified) | 87.1 | 96.9 | 1.82 | 14.1 | 15.8 | 71.5 | 95.5 | < 0 | < 0 | < 0 | < 0 | -23.2 |
| Cc1c(N)cccc1Cn1ccc(OCCc2cccs2)cc1=O | 240 | 54.9 | 5.54 | < 0 | < 0 | 6.4 | 22.2 | 0.516 | < 0 | < 0 | < 0 | 17 |
| CN(C(=O)C1(c2ccc(Cl)cc2)CCC1)c1ccccc1 | 105 | 102 | -4.47 | 17.1 | 17.3 | 10.7 | 59 | < 0 | < 0 | < 0 | 1.35 | 3.18 |
| N=c1n(CCN2CCCCC2)c2ccccc2n1CC(O)COc1ccc(Cl)cc1Cl (stereo unspecified) | 82.7 | -3.8 | 5.14 | 38.8 | 66 | 76.8 | 85.7 | 85.7 | 88.1 | 40.7 | 97 | -0.075 |
| CCc1nc(N)nc(N)c1C#CCc1ccccc1 | 105 | 92.5 | 5.43 | 1.8 | < 0 | 66 | 97.2 | < 0 | < 0 | 5.41 | < 0 | 76.9 |
| CCOc1ccc(/C=N/NC(=O)C2CC2c2ccc(C(C)(C)C)cc2)cc1OCC (stereo unspecified) | 96.4 | 63.6 | -8.74 | < 0 | 1.6 | 18.7 | 37.8 | < 0 | < 0 | 17.9 | < 0 | 11.3 |
| Fc1ccc(-n2cc(Cn3c(-c4cccc(F)c4)nc4ccccc43)nn2)cc1 | 86.4 | 78.7 | -1.61 | < 0 | 43.7 | 9.59 | 83.1 | < 0 | < 0 | < 0 | < 0 | 6.9 |
| CCCCCCCCCN1C[C@@H](O)[C@H](O)[C@@H](O)[C@@H]1CO | 94.1 | 58.9 | 4.62 | < 0 | 3.2 | 38.4 | 25.3 | < 0 | < 0 | 2.02 | 2.49 | -1.14 |
| Cc1cc(O)c2c(c1)C(=O)c1c(I)c(O)c(I)c(O)c1C2=O | 81.3 | 64.1 | 4.29 | < 0 | < 0 | 30.5 | 64.9 | < 0 | < 0 | < 0 | 6.19 | -49.9 |
| CCOc1ccc(C(=O)NCCc2ccccc2)cc1 | 119 | 77.8 | 1.88 | 31.4 | 70.5 | 34 | 76.1 | 6.61 | < 0 | < 0 | 64.1 | -19.9 |
